Screen size: about 370,000 compounds; about 5,400 (1.5%) were called active. For the sample, actives were picked, then their nearest neighbours and some compounds at random. Values without a mark were called inactive.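 The calls were made as follows: active = activation above the mean of all tested compounds plus 3 SD (cut at about 5.5% in these data); inactive = the rest.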

The source of these data is PubChem BioAssay AID652067 (The Scripps Research Institute Molecular Screening Center, 2013).

This assay concerns DAF-12 nuclear receptor (Haemonchus contortus). As to the kind of experiment: H. contortus DAF-12 nuclear receptor activators, primary screen, cell-based, luminescence, HEK293, lit1-tk-luc reporter (AID 652067).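 Also: 100% = response to 3 µM Δ7-dafachronic acid high control.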 As to conditions: HEK293 hcDAF-12 lit1-tk-luc reporter, at 6.8 µM, hits give high values, 0% DMSO, 100% Δ7-dafachronic acid.
For `Cc1ccc2[nH]c(C(=O)O)c(NC(=O)c3ccccc3[N+](=O)[O-])c2c1`, the activation was 3.39%.

Consider `CCSc1ccccc1C(=O)Nc1ccc2c(c1)OCO2`, for which the activation is 3.08%.

With `O=C(Cn1c(-c2cncs2)nc2ccccc21)NC1CCCC1`, the activation was -0.67%.

Turning to `COc1ccc(-c2c3c(=O)n(C)c(=O)n(C)c3cn2-c2cccc(OC)c2)cc1`, the activation was 7.44% (active).

For `S=c1[nH]c2ccccc2c2ccccc12`, the activation was 0.24%.

For the molecule `C=CCN1[C@H](CC(C)C)COc2cccc(N3CCCC3)c2S1(=O)=O`, the activation is 1.33%.

On to `C=CCC[C@@H](Cc1ccc(F)cc1)C(=O)OC[C@H](Cc1c[nH]c2ccccc12)NC(=O)[C@@H](CC=C)CC(=O)N(CCO)Cc1ccccc1`, for which the activation was -2.25%.

Turning to `CC1=C(C)CC(C(=O)NC(C)CCc2ccccc2)C(C(=O)O)C1` (centres undefined), the activation was -2.02%.

Turning to `O=S(=O)(NC(=S)Nc1ccccc1)c1ccc(F)cc1`, the activation was 2.29%.

Consider `CCOC(=O)CNC(=O)CSc1ncccc1-c1nc2ccccc2[nH]1`, for which the activation was 1.6%.

For `Clc1ccc(-n2c(SC/C=C/c3ccccc3)nnc2-c2ccco2)cc1`, the activation is -1.47%.

`O=C(Nc1cccc(C(=O)O)c1)/C(=C\c1ccccc1)NC(=O)c1ccc(Br)o1`: the activation is -0.49%.

Take `C#CCN([C@H](C(=O)OC)C(C)CC)S(=O)(=O)c1ccccc1Br` (some centres undefined): the activation is -3.57%.

Take `CC(C)c1nc2cc(C(=O)NC(C)c3cnn(C)c3)ccc2o1` (centres undefined): the activation is -1.66%.

Regarding `Brc1ccccc1C1N=C(c2ccccc2)NO1` (centres undefined), the activation was 11% (active).

For the molecule `Cc1ccc(-n2nc(N)c3c(=O)oc(N(C)C)nc32)cc1`, the activation is 0.85%.

`O=[N+]([O-])c1cc(Br)c(O)c(/C=N/Nc2nc3ccccc3s2)c1`: the activation is 5.75% (active).

For the molecule `CCCCCN1CCCCC(NC(=O)C(C)CCC)C1=O` (centres undefined), the activation is 0.16%.

Regarding `C=C(C)C#CC(Cc1ccccc1)NCC1CC1` (centres undefined), the activation was -1.73%.

In the case of `Cc1c(C)n2c(SCC(=O)NC3CCCC3)nnc2[nH]c1=O`, the activation is -0.71%.

For the molecule `O=c1c2cc([N+](=O)[O-])ccc2nc2n1CCC2`, the activation is -0.38%.

For the molecule `COc1cccc(NC(=O)CN(C)C(=O)CSC(=S)N2CCCC2)c1`, the activation was 0.17%.

As for `COc1cccc(-c2nc(CS(=O)(=O)CC(=O)NCCc3ccc(OC)c(OC)c3)c(C)o2)c1`, the activation was -1.4%.

Regarding `COc1ccc(C(=O)COC(=O)c2ccc3ccccc3n2)cc1`, the activation was 0.42%.

Take `CCOc1ccc(NC(=O)CCS(=O)(=O)c2ccc3c(c2)CCCN3C(=O)CC)cc1`: the activation is -1.11%.

For `c1ccc2c(CCN3CCNC[C@H]3Cc3cccc4ccccc34)cccc2c1`, the activation is -0.26%.

Consider `Cc1ccccc1Nc1nc(N)nc(COC(=O)CCC(=O)c2ccc(F)cc2)n1`, for which the activation was -0.96%.

With `O=C(Nc1ccc(F)cc1)c1cc2c(s1)CCCC2`, the activation was 3.72%.

Consider `O=c1[nH]c2ccccc2s1`, for which the activation is 1.16%.

Turning to `CCOC(=O)N1CCN(C(=O)C[C@@H]2C(=O)N(CCc3ccc(Cl)cc3)C3=CCCC[C@]32C(=O)OCC)CC1`, the activation is -4.47%.

Consider `CCN(c1ccccc1)S(=O)(=O)c1cc(C(=O)NCc2ccccn2)ccc1C`, for which the activation was -0.36%.

Turning to `COc1ccc(-c2csc(Cc3nc(O)cs3)n2)cc1`, the activation was 10.9% (active).

As for `Cc1ccc(-c2nnc(SCC(=O)Nc3ccc(Oc4ccccc4)cc3)n2Cc2ccco2)cc1`, the activation is -2.76%.

Turning to `COc1ccc(OC)c(NC(=O)Cn2c(=O)oc3ccccc32)c1`, the activation was -1.37%.

Regarding `Cc1cc(C)nc(Nc2n[nH]c(-c3ccccc3N)n2)n1`, the activation is 8.9% (active).

With `CC(C)c1cccc(-c2csc(C(O)c3ccccc3)n2)c1` (centres undefined), the activation is 1%.

With `CCOC(=O)c1c(NC(=O)C(C)Sc2c[nH]c3ccccc23)sc2c1CCC2` (centres undefined), the activation is 5.61% (active).

Turning to `Cc1nc(SCC(=O)NC2CCCC2)[nH]c(=O)c1C`, the activation is 5.79% (active).

For `Cc1ccc(-c2csc(N(Cc3ccco3)C(=O)c3cccs3)n2)cc1`, the activation is -0.42%.

In the case of `COC(=O)[C@]1(Cc2ccccc2)NC=C(C(=O)c2ccccc2)[C@@H]1c1cccc(OC)c1`, the activation is -0.48%.

On to `CCCCn1c(N)c(N(CCOC)C(=O)c2cccc(S(=O)(=O)N3CCCCC3)c2)c(=O)[nH]c1=O`, for which the activation was -0.97%.

In the case of `CC(CC(=O)Nc1ccccc1)n1ccnc1` (centres undefined), the activation is 5.72% (active).

`O=C(NCCc1c[nH]c2ccccc12)OCc1cn(-c2c(F)cccc2F)nn1`: the activation is 3%.

With `Cc1ccc(-n2c(COc3ccccc3)nnc2SCC(=O)Nc2ccc3c(c2)OCCO3)cc1`, the activation was -2.77%.

Turning to `c1coc(CCNc2ncnc3ccc(-c4ccc5c(c4)OCO5)cc23)c1`, the activation was 3.8%.

Consider `S=c1c2[nH]cnc2ncn1CCSc1ncnc2nc[nH]c12`, for which the activation is -0.28%.

Turning to `COc1ccccc1C(=O)NC1CCCCN(C(C)C)C1=O` (centres undefined), the activation was 0.55%.

As to `COCCCNC(=O)C[C@H]1C[C@@]2(C(=O)OC)C(=C[C@H](C(C)(C)C)O[C@@H]2C)N(Cc2ccc3c(c2)OCO3)C1=O`, the activation is -1.12%.

In the case of `COc1ccc(C2CC(c3ccccc3)=NN2C(=O)c2ccc(Cl)c([N+](=O)[O-])c2)cc1` (centres undefined), the activation is 0.35%.

For `CCOC(=O)c1ccccc1C(=O)N1CCOCCOCCOCC1`, the activation was 6.11% (active).

With `Cc1ccccc1Nc1nc(N)nc(CSc2ccccc2)n1`, the activation was 6.93% (active).

Turning to `O=S1(=O)c2ccc(Br)cc2OC[C@H](Cc2ccccc2)N1Cc1cn(Cc2ccccc2)nn1`, the activation was -0.79%.

As for `COc1ccccc1C(=O)N1O[C@]23C=C[C@]14C[C@@H](O)CC[C@]4(C)C2CC[C@]1(C)[C@@H]([C@H](C)/C=C/[C@H](C)C(C)C)CC[C@H]13` (some centres undefined), the activation is 0.11%.

For the molecule `Cc1cccc(Nc2nc(-c3ccccc3)cs2)n1`, the activation is 13% (active).
